# ± gives the standard deviation.
# Tested on: MILI (PIWIL2) piRISC loaded with piRNA #1 (26 nt)
# Assay: pre-steady-state target cleavage rate (min^-1); guide: piRNA #1 5'p-UGAGGUAGUAGGUUGUAUAGUAUCCA; MIWI and MILI are mouse PIWI proteins and EfPiwi is from a freshwater sponge; tags in brackets are library labels; higher = faster piRNA-guided slicing of the target
# Conditions: auxiliary factor: 500 nM mouse GTSF1
# Method in brief: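 Active affinity-purified piRISC carrying one synthetic guide (1 nM) was mixed with a transcribed, DNA-blocked target RNA library […] in HEPES–potassium acetate buffer at 33 °C for 0–8 or 0–960 min, with or without 500 nM GTSF1 partner protein. Uncleaved targets were then sequenced and normalised to depth and to weakly complementary targets. Three trials were pooled, and k3 was capped at 0.0001 min^-1. A burst-and-steady-state fit was applied to obtain the pre-steady-state cleavage rate.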
# 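Also: 1 nM active piRISC with 0.1 nM target library at 33 °C single turnover.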
row,Sequence,pre-steady-state target cleavage rate
1,GGAGACCUAUGAUAACAACCUACUACCUGCA,0.00443 ± 0.0033
2,GGAGACGAUUCUAUACAACCUACUACGUCA,0.0993 ± 0.0097
3,GGAGACCUAUCUAAACAACCUACUACGUCA,0.0213 ± 0.0039
4,GGAGUGGAUCACUAUACAACCUACUACCUCA,0.0867 ± 0.025
5,GGAGACCUAUCUAGACAACCUACUACCUCA,0.103 ± 0.016
6,GGAGACCUAUGUAUACAACCUACUACACUCA,0.12 ± 0.018
7,GGAGACCUAUGAUUACAAGCUACUACGUCA,0.00819 ± 0.0037
8,GGAGACCUAUGUAAACAACGUACUACCUCA,0.0029 ± 0.002
9,GGAGACCUUACUUUACAACCAACUACCUCA,0.00491 ± 0.0033
10,GGAGUGGAUUCUAUACAACCUACAACCUCA,0.0777 ± 0.0074
11,GGAGACCUUAGUAUACAACCUUCUACCUCA,0.00489 ± 0.0033
12,GGAGACCAUACUAUACAACGUACUACGUCA,0.0148 ± 0.0053
13,GGAGACCUUACUAUACAACCUACUAGCACA,0.0607 ± 0.017
14,GGAGACCUAUGAUAUGUUCCUACUACCUGA,< 0.0001
15,GGAGACCUAUGAUAUGUACUCUACUACCUCA,< 0.0001
16,GGAGACCUAUCUAUACAACCAACUACCACA,0.00574 ± 0.0023
17,GGAGACCUAUGAUUACAACCUACUACCCUCA,0.00361 ± 0.0029
18,GGAGACCUUAGUAUAGAACCUACUACCUCA,0.0876 ± 0.013
19,GGAGACCAUAGUAUUCAACCUACUACCUCA,0.11 ± 0.013
20,GGAGUGGAUACUAUAUCAACCUACUACCUCA,0.143 ± 0.013

row,Sequence,pre-steady-state target cleavage rate
1,GGAGACCUAUCUAUUCAACCUACUACGUCA,0.0451 ± 0.0089
2,GGAGACCUAAGUAUACAACGUACUACCUCA,0.0111 ± 0.0021
3,GGAGACCUAUCUAAACAACGUACUACCUCA,0.00647 ± 0.0027
4,GGAGACCUUUCUAUACAACCUACUACCACA,0.152 ± 0.018
5,GGAGUGGAUACGUAUACAACCUACUACCUCA,0.111 ± 0.0099
6,GGAGACCUUUCUAUACAACCUACUUCCUCA,0.0321 ± 0.0062
7,GGAGACCUAUGAAUACAAGCUACUACCACA,0.0366 ± 0.0055
8,GGAGAGGAUACUAUACUACCUACUACGUCA,0.0806 ± 0.01
9,GGAGACCUUACUAUACUACCUACAACCUCA,0.13 ± 0.011
10,GGAGACCUAUGAAUACAACGUACUACCACA,0.00353 ± 0.0029
11,GGAGACCUAAGUAUUCAACCUACUACCUCA,0.0617 ± 0.0092
12,GGAGACCUUAGUAUACAAGCUACUACCUCA,0.174 ± 0.012
13,GGAGACCUAUCUUUACAACGUACUACCUCA,0.00834 ± 0.002
14,GGAGACCUAACUAAACAACCUACUACCUGA,0.0558 ± 0.021
15,GGAGACCUAUCUAUACAACCUACUUACCUCA,0.121 ± 0.015
16,GGAGACCUAACUAAACAACCUACUUCCUCA,0.0346 ± 0.013
17,GGAGACCUAUCUAUUCAACGUACUACCUCA,0.00945 ± 0.003
18,GGAGACCUAUGAUAUCAAGGAACUACCUCA,< 0.0001
19,GGAGACCUAUCUAUACAACCUACUAGCCUCA,0.147 ± 0.02
20,GGAGACCUAUGAUUACAACCUACUACCUCC [g2:g17:cont:t1C],0.00979 ± 0.0034
